The source made the active and inactive calls.
Tests used:
[1] = system: Plasmodium falciparum Sir2 (PF13_0152, Sir2A); test: pfSir2 binders on small-molecule microarrays, primary screen, biochemical, small-molecule microarray, 635 nm fluorescence (AID 1098); conditions: small-molecule microarray binding, fluorescence 635 nm; higher = more signal;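 further: score merges spot fluorescence intensity with its signal-to-noise ratio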
[2] = small-molecule microarray binders of probe aDKK1, primary screen, biochemical, biotinylated probe, 635/667 nm fluorescence (AID 1099); conditions: higher = more signal;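 further: score merges 667nm spot fluorescence with signal to noise across triplicate slides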
[3] = small-molecule microarray binders of probe aCHRDL2, primary screen, biochemical, biotinylated probe, 635/667 nm fluorescence (AID 1100); conditions: higher = more signal
[4] = splicing luciferase reporter signal modulators, primary screen, spliceosome inhibition project, cell-based, HEK293, splice +/- reporter (AID 1101); conditions: luminescence, 24 h, higher = more signal, called active from +8 up or from −8 down;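 further: HEK293 cells carrying a splicing-competent luciferase reporter gene; test concentration not given here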
[5] = target: Fibroblast growth factor 10 (Homo sapiens) (UniProt O15520); test: FGF10 binders on small-molecule microarrays, primary screen, biochemical, small-molecule microarray, 635 nm fluorescence (AID 1102); conditions: FGF10 binding, fluorescence 635 nm, higher = more signal
[6] = system: glycogen synthase kinase-3 (GSK3A per assay name; protocol says GSK3B); test: GSK3 binders on small-molecule microarrays, primary screen, biochemical, small-molecule microarray, 635 nm fluorescence, GSK3A (AID 1103); conditions: small-molecule microarray binding, fluorescence 635 nm; higher = more signal; further: the record names both GSK3A and GSK3B
[7] = target: Epidermal growth factor receptor (Homo sapiens) (UniProt P00533); test: EGFR binders on small-molecule microarrays, primary screen, biochemical, small-molecule microarray, 635 nm fluorescence (AID 1104); conditions: EGFR binding, higher = more signal;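 further: score merges 667 nm emission intensity with spot signal to noise over triplicate slides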
[8] = target: Follistatin-related protein 3 (Homo sapiens) (UniProt O95633); test: FSTL3 binders on small-molecule microarrays, primary screen, biochemical, small-molecule microarray, 635 nm fluorescence (AID 1105); conditions: FSTL3 binding, higher = more signal;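 further: score merges emission near 667 nm and signal to noise per printed spot across three slides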
[9] = target: Dickkopf-related protein 1 (Homo sapiens) (UniProt O94907); test: DKK1 binders on small-molecule microarrays, primary screen, biochemical, small-molecule microarray, 635 nm fluorescence scan (AID 1106); conditions: DKK1 binding, higher = more signal;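 further: score merges emission near 667 nm with signal to noise over three replicate slides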
[10] = system: Inhibin beta A chain (activin A); test: INHBA (activin A) binders on microarrays, primary screen, biochemical, small-molecule microarray, 635 nm fluorescence scan (AID 1107); conditions: small-molecule microarray binding, higher = more signal;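 further: mouse activin A protein probed at 4.33 µg/mL on printed slides; score merges bound-protein fluorescence near 667 nm with spot signal-to-noise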
[11] = system: Human papillomavirus type 1a protein E7 (residues 44-93); test: HPV1a E7 fragment binders on microarrays, primary screen, biochemical, small-molecule microarray, residues 44-93, 635 nm fluorescence (AID 1108); conditions: small-molecule microarray binding, fluorescence 635 nm; higher = more signal;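 further: E7 fragment applied at 1 µg/mL in TBST for 1 h at 4 C; score combines spot fluorescence with its signal to noise ratio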
[12] = modulators of HCV replicon luciferase signal, primary screen, HCV replication inhibitor project, Huh7 cells, luciferase reporter (AID 1109); conditions: 48 h, higher = more signal;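 further: huh7 hepatoma cells harbouring a luciferase neomycin HCV replicon reporter; luciferase luminescence as measure of HCV replicon replication; test concentration not given here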
[13] = target: Left-right determination factor 2 (Homo sapiens) (UniProt O00292); test: LEFTY2 binders on small-molecule microarrays, primary screen, biochemical, small-molecule microarray, 635 nm fluorescence scan (AID 1110); conditions: LEFTY2 binding, higher = more signal
[14] = target: Calmodulin-1 (Homo sapiens) (UniProt P0DP23); test: CALM1 binders on microarrays, EGTA buffer, profiling panel, biochemical, small-molecule microarray, Cy5-labelled CALM1 (AID 1111); conditions: Cy5-CALM1 binding fluorescence, higher = more signal;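 further: labelled calmodulin applied in Tris saline Tween buffer holding calcium plus EGTA and DTT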
[15] = target: Calmodulin-1 (Homo sapiens) (UniProt P0DP23); test: calcium-bound CALM1 binders on microarrays, profiling panel, artefact control for SMM control-protein annotation, biochemical, small-molecule microarray, Cy5-labelled CALM1, plus calcium (AID 1112); conditions: Cy5-CALM1 binding fluorescence, higher = more signal;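 further: score merges spot fluorescence with signal to noise from triplicate slides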
[16] = small-molecule microarray binders of probe aWnt5a, primary screen, biochemical, biotinylated probe, 635/667 nm fluorescence (AID 1113); conditions: higher = more signal;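 further: score merges 667 nm fluorescence intensity with signal-to-noise per printed feature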
[17] = small-molecule microarray binders of probe aShh, primary screen, biochemical, biotinylated probe, 635/667 nm fluorescence (AID 1114); conditions: higher = more signal;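 further: probe is biotin-labelled aShh protein from a stem cell growth factor screen; measures binding of labelled protein to compounds printed on the slide; score merges feature fluorescence at 667 nm with signal-to-noise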
[18] = small-molecule microarray binders of probe aNog, primary screen, biochemical, biotinylated probe, 635/667 nm fluorescence (AID 1115); conditions: higher = more signal;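 further: probe is biotinylated aNog protein used at 0.15 µg/mL for 1 h at 4 C; z-score combines 667 nm fluorescence of each spot with its signal to noise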
[19] = target: Torsin-1A-interacting protein 1 (Homo sapiens) (UniProt Q5JTV8); test: LAP1 binders from COS7 cell lysate, primary screen, small-molecule microarray, 635/667 nm fluorescence (AID 1116); conditions: COS7-hLAP1 lysate binding, 635 nm fluorescence, higher = more signal
[20] = target: Alpha-bungarotoxin (Bungarus multicinctus) (UniProt P60615); test: alpha-bungarotoxin binders on microarray, profiling panel, artefact control for SMM control protein annotation, biochemical, small-molecule microarray, Alexa647 label, 635/667 nm fluorescence (AID 1117); conditions: alpha-BTX-A647 binding fluorescence, higher = more signal
Chain of Alpha-bungarotoxin (Bungarus multicinctus) (P60615 whole entry, looked up): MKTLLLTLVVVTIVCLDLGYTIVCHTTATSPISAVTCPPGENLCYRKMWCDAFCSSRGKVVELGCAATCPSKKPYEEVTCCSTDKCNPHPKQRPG

Chain of Left-right determination factor 2 (Homo sapiens) (O00292 whole entry, looked up): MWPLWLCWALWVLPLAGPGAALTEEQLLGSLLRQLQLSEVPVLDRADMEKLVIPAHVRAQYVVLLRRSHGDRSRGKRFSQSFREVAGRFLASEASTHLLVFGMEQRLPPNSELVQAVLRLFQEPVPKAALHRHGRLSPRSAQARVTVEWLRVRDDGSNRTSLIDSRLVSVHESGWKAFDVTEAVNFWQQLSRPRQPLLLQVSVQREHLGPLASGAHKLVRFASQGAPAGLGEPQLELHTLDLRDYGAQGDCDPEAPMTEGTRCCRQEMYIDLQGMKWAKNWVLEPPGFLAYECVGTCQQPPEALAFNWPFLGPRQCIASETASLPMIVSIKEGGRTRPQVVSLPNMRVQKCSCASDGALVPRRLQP
Chain of Epidermal growth factor receptor (Homo sapiens) (P00533 whole entry, looked up): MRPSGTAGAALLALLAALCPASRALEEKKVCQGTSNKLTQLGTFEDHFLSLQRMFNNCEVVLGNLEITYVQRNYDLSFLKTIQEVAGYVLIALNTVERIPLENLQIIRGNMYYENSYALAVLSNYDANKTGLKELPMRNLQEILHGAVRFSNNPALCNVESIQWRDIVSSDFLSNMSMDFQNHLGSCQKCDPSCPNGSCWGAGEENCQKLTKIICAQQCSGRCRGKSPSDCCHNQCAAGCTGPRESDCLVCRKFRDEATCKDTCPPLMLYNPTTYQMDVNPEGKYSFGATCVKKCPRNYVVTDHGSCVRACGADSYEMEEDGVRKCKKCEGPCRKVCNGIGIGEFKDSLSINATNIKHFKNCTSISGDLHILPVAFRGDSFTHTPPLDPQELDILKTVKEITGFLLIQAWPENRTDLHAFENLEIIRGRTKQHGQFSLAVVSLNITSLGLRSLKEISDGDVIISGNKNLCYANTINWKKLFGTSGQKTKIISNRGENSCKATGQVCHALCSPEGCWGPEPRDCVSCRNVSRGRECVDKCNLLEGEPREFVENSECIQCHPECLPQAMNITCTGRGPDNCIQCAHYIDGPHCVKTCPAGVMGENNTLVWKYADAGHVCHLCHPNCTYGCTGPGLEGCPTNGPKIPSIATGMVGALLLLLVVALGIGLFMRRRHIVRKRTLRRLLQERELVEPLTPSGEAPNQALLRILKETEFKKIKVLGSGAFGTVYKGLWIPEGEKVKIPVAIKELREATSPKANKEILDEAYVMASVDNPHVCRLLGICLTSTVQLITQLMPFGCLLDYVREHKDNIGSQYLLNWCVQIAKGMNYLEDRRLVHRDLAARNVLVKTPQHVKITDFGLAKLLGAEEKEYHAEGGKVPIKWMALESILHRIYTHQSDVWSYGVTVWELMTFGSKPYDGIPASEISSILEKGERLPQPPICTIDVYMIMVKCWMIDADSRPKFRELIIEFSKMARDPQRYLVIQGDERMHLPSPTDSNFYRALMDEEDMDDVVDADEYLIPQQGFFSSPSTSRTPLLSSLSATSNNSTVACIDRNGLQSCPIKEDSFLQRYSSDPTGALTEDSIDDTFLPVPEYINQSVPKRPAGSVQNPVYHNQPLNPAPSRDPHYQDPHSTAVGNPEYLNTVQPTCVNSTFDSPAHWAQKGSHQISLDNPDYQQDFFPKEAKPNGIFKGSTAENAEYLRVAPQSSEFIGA
Chain of Fibroblast growth factor 10 (Homo sapiens) (O15520 whole entry, looked up): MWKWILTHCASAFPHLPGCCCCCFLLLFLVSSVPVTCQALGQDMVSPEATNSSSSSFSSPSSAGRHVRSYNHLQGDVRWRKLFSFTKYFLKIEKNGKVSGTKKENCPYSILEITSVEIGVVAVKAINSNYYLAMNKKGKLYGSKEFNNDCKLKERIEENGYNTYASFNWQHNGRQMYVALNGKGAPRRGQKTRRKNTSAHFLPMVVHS
Chain of Torsin-1A-interacting protein 1 (Homo sapiens) (Q5JTV8 whole entry, looked up): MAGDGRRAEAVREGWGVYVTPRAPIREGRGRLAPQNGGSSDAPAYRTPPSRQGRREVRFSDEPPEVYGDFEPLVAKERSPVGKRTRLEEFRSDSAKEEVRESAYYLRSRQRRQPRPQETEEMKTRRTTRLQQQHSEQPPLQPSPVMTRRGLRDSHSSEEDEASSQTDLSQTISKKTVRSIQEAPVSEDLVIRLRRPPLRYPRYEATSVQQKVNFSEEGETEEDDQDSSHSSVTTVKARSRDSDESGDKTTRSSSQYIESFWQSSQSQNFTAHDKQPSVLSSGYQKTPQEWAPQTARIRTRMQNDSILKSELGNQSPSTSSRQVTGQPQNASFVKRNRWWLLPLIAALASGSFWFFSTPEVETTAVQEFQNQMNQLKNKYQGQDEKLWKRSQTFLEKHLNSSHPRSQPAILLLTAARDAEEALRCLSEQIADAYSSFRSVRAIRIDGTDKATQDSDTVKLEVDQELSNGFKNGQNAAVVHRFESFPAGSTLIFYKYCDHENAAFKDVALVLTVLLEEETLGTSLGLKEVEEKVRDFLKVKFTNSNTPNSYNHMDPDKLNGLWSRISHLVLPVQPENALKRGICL
Chain of Dickkopf-related protein 1 (Homo sapiens) (O94907 whole entry, looked up): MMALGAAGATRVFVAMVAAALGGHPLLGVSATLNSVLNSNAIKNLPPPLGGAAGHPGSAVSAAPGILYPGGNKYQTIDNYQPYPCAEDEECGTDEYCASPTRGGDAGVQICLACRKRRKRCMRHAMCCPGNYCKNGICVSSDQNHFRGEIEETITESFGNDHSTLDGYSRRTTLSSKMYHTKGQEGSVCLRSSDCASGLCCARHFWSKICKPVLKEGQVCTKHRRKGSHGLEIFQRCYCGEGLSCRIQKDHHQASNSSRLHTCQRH
Chain of Follistatin-related protein 3 (Homo sapiens) (O95633 whole entry, looked up): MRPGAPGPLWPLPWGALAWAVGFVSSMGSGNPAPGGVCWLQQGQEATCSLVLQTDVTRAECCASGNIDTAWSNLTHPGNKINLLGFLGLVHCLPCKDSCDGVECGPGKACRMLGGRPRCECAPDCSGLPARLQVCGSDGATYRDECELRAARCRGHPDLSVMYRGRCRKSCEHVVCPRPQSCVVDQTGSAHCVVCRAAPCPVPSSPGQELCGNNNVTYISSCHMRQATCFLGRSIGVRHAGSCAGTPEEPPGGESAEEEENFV

SMILES | composite z-score [1] | composite z-score [2] | composite z-score [3] | z-score [4] | composite z-score [5] | composite z-score [6] | composite z-score [7] | composite z-score [8] | composite z-score [9] | composite z-score [10] | composite z-score [11] | z-score [12] | composite z-score [13] | composite z-score [14] | composite z-score [15] | composite z-score [16] | composite z-score [17] | composite z-score [18] | composite z-score [19] | composite z-score [20]
COCCOC(=O)N1C(=O)[C@@]2(c3cc(C#CC4=CCCCC4)ccc31)[C@H](C(=O)NC[C@H](O)c1ccccc1)[C@H]1C(=O)O[C@H](c3ccccc3)[C@H](c3ccccc3)N1[C@@H]2c1ccccc1OCCO | 1.28 | 0.659 | 0.635 | -1.5 (inactive) | 0.533 | 1.05 | 0.366 | 1.08 | 0.599 | 1.13 | 0.453 | -3.01 | 0.394 | 1.43 | 0.635 | 0.0246 | 0.443 | 0.216 | 0.814 | 2.18
CN1C(=O)C2C=CC(C(O)C3CC=CCC3)N(Nc3ccccc3)C2C1=O (stereo not given) | 1.09 | 0.642 | 0.533 | 1.2 (inactive) | 0.989 | 0.879 | 1.07 | 1.45 | 1.06 | 1.3 | 1.24 | -0.556 | 0.76 | 1.55 | 0.129 | -0.0792 | -0.0289 | 0.897 | 0.764 | 1.58
O=C1c2ccccc2[C@](Cc2ccccc2I)(C(=O)O)[C@H](c2ccc(CO)cc2)N1C1CCCCC1 | 1.31 | 0.94 | 1.05 | -1.32 (inactive) | 1.28 | 1.28 | 0.947 | 1.06 | 0.16 | 0.198 | 1.02 | -1.33 | 0.15 | 1.61 | 0.487 | -0.0203 | -0.018 | 0.213 | 1.5 | 1.53
COCCOC(=O)N1C(=O)[C@@]2(c3cc(C#CCNC(N)=O)ccc31)[C@H](C(=O)N1CCCCCCC1)[C@H]1C(=O)O[C@H](c3ccccc3)[C@H](c3ccccc3)N1[C@@H]2c1ccccc1OCCO | 0.733 | 1.46 | 0.734 | -0.12 (inactive) | 0.718 | 0.205 | 0.79 | 1.22 | 0.485 | 1.33 | 1.32 | -2.1 | 1.09 | 0.886 | 0.632 | 0.193 | 0.46 | 0.878 | 0.845 | 0.48
CN(C)c1ccc(C(O)C2C=CC3C(=O)NC(=O)C3N2Nc2ccc(Cl)cc2Cl)cc1 (stereo not given) | 0.189 | 0.88 | 1.09 | 0.701 (inactive) | 0.356 | 0.121 | -0.789 | 0.554 | -0.336 | 1.43 | 1.36 | -0.0428 | -1.14 | 0.615 | -0.327 | 0.0328 | 0.0993 | 1.21 | 0.0689 | 0.359
C#CCCCON=C1C[C@@H](O)[C@@H](O)[C@@H]2[C@@H]3C(=O)N(Cc4ccc5c(c4)OCO5)C(=O)[C@@H]3CC[C@@H]12 | 0.211 | -0.136 | 0.0822 | -0.117 (inactive) | 0.42 | 0.257 | 0.336 | 0.862 | 0.278 | 0.308 | 0.449 | 0.0713 | 0.448 | 0.127 | -0.19 | -0.096 | 0.147 | 0.0136 | -0.0849 | 1.4
CCCC=C(CCC)[C@@H](NS(=O)(=O)c1ccc(-c2ccccc2)cc1)c1ccc(C(=O)OC)cc1 | -0.127 | 0.224 | 0.516 | -2.72 (inactive) | -0.632 | -0.84 | -0.243 | -0.875 | -0.422 | 0.573 | 0.17 | -1.35 | 0.0185 | 0.601 | 0.581 | -0.104 | 0.0796 | 0.119 | 0.756 | -0.214
C=CC[C@@]1(C(=O)N2CCOCC2)N=C(c2ccc(OCCCO)cc2)O[C@@H]1c1ccccc1 | -0.406 | 0.853 | 0.845 | -0.462 (inactive) | 0.293 | 0.175 | -0.622 | -0.72 | -0.191 | 0.437 | 0.0433 | -0.802 | -0.464 | 0.0981 | 0.0806 | -0.166 | -0.184 | 0.34 | 1.68 | 2.84
CO[C@H]1COC(=O)CC=C[C@H](C)[C@@H](OC)COC(=O)[C@H](Cc2ccccc2)NC(=O)CC=C[C@@H]1C | 1.49 | -1.1 | -1.86 | -1.34 (inactive) | -0.0885 | 0.344 | 0.514 | 1.22 | 1.96 | 1.72 | -1.64 | -0.74 | 1.12 | -1.67 | -3.12 | -0.144 | -0.11 | -0.537 | -0.272 | -1.24
COCC(=C=CC[C@H](O)c1ccc(OCCO)cc1)C[C@H](O)c1ccccn1 | 0.338 | -0.169 | -0.201 | 0.0572 (inactive) | -0.198 | 0.208 | -0.829 | -0.293 | -0.326 | 0.403 | 0.131 | -0.932 | -0.454 | -0.581 | -0.705 | -0.186 | 0.235 | 0.0516 | 0.925 | -0.458
O=C1OCCC=C[C@H]2OC34C=CCN(Cc5ccccc5)C(=O)[C@H]3N(CCO)C(=O)[C@@H]4C12 (stereo not given in full) | -0.37 | -0.273 | 0.0184 | -2.82 (inactive) | -0.835 | -0.958 | -0.844 | -0.376 | -0.46 | 1.02 | -0.936 | -1.23 | -0.591 | -0.675 | 0.681 | -0.248 | -0.276 | -0.224 | -0.18 | -2.01

— PubChem BioAssay
